About 300 (0.14%) of roughly 220,000 compounds were called active.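 How the source made its calls: active means inhibition of at least 40%; inactive means inhibition below 40%.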 For the sample, actives were picked, then their nearest neighbours and some compounds at random.

Sequence of Coagulation factor XI (Homo sapiens) (P03951 19-387 limits assumed): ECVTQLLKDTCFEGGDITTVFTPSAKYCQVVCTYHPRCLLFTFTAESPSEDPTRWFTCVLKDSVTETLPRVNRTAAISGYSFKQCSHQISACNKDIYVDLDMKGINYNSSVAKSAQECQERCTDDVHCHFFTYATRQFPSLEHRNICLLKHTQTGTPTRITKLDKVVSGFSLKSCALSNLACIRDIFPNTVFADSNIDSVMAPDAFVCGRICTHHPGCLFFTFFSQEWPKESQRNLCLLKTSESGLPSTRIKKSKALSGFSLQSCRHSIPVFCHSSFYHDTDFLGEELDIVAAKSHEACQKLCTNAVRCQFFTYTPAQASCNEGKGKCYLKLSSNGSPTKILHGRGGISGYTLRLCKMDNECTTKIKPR
Sequence of Coagulation factor XI (Homo sapiens) (P03951 388-625 limits assumed): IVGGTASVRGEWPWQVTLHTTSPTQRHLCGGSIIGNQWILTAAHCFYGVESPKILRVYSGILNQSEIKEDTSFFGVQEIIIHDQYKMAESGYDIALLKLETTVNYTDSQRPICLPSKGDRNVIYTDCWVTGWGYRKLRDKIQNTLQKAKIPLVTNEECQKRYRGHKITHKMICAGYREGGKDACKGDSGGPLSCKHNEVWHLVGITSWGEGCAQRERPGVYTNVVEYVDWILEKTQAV

This test concerns the target Coagulation factor XI (Homo sapiens) (UniProt P03951). Nature of the test: human FXIa protease inhibitors, primary screen, biochemical, 1536-well (AID 798).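 Further: fluorescence of freed AMC excited at 355 nm; 0% = enzyme without compound and 100% = no enzyme blank.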 The note with it: purified FXIa, Boc-Glu-Ala-Arg-AMC fluorogenic substrate; at 5 µM; hits give high values.
For orientation: inhibition means the drop in the measured response relative to a control, in per cent. With `NS(=O)(=O)c1ccc(CCNC(=O)NC2CCCCC2)cc1`, the inhibition was 3.22% (inactive).

Consider `Cc1cc(C)nc(-n2ncc3c2CC(c2ccc(C(C)C)cc2)CC3=O)n1` (stereo unspecified), for which the inhibition was 4.85% (inactive).

Turning to `COc1cc2[nH]c(=O)n(Cc3ccc(C(=O)NC4CCN(Cc5ccccc5)CC4)cc3)c(=O)c2cc1OC`, the inhibition is -5.4% (inactive).

`CNc1ccc([N+](=O)[O-])cc1C(=O)O`: the inhibition was -2.33% (inactive).

Consider `Cc1ccccc1CN1C[C@@H]2C[C@@H](c3ccc4nsnc4c3)N3CCC[C@@]23C1=O`, for which the inhibition was 2.82% (inactive).

Consider `Cc1cccc2c1-c1sc(C(=O)NCCCN3CCc4ccccc4C3)cc1CO2`, for which the inhibition is -4.99% (inactive).

`CCc1cccc(CC)c1NC(=S)Nc1ccc2cn[nH]c2c1`: the inhibition is 0.17% (inactive).

For `Cc1c(Cl)cccc1NC(=O)Nc1ccc(C(=O)N2CCCC2)cc1`, the inhibition is 18.9% (inactive).

Regarding `CCc1ccc(Oc2coc3cc(OC(=O)c4cc5ccccc5oc4=O)ccc3c2=O)cc1`, the inhibition is -3.61% (inactive).

For the compound `O=C(COc1ccc(Cl)cc1[N+](=O)[O-])N1CCCCC1`, the inhibition is -5.02% (inactive).

For `O=C(NCc1ccccc1Cl)NC(=O)c1csc([N+](=O)[O-])c1`, the inhibition was -0.45% (inactive).

Consider `CCC1SC(CC)C(=O)N(CC(=O)NC2CCCCC2)C1=O` (stereo unspecified), for which the inhibition was 26% (inactive).

As for `COc1cccc(-n2nc(C(=O)N3CCN(Cc4ccccc4)CC3)c3ccccc3c2=O)c1`, the inhibition was -0.09% (inactive).

For `O=C(CCl)Nc1ccc(Sc2ccc(NC(=O)CCl)cc2)cc1`, the inhibition is -1.76% (inactive).

For `N#C/C(=C/c1cccc([N+](=O)[O-])c1)c1nnc2n1CCCCC2`, the inhibition is 0.95% (inactive).

For the compound `CCOC(=O)CNc1nc(Cl)nc(Nc2ccccc2)n1`, the inhibition was -1.06% (inactive).

For `CC(C)OP(=O)(OC(C)C)C(Nc1ccccc1)c1cccc([N+](=O)[O-])c1` (stereo unspecified), the inhibition is 2.9% (inactive).

For `CCSC1=NCCN1C(=O)c1ccc(S(=O)(=O)N(CC)CC)cc1`, the inhibition is -2.2% (inactive).

As for `Cc1ccc(Cl)c(OCC(=O)NN2CCN(C)CC2)c1`, the inhibition is -0.31% (inactive).

For `CC(C)c1nc(SCC(=O)NC(=O)NC(C)(C)C)n[nH]1`, the inhibition is 1.78% (inactive).

In the case of `Nc1c(C(=O)O)cnn1-c1ccccc1`, the inhibition was 15.5% (inactive).

On to `O=C(NCC(=O)N(CC1CCCO1)C(C(=O)NC1CCCCC1)c1ccccc1)c1ccco1` (stereo unspecified), for which the inhibition is -1.28% (inactive).

`Cc1cccc(N(C(=O)Cc2cccs2)C(C(=O)NCc2ccco2)c2ccncc2)c1` (stereo unspecified): the inhibition is -1.59% (inactive).

In the case of `Cc1cc(C(=O)CSc2nc(N)cc(=O)[nH]2)c(C)n1Cc1ccco1`, the inhibition is -4.8% (inactive).

For `Cc1cnc(NC(=O)Cn2cnc3c2c(=O)n(C)c(=O)n3C)s1`, the inhibition is -1.78% (inactive).

As to `O=C(CSc1ncn[nH]1)Nc1nc(-c2cccc([N+](=O)[O-])c2)cs1`, the inhibition is -0.78% (inactive).

For `COc1ccccc1CN(C)c1nnnn1-c1ccccc1`, the inhibition was -0.22% (inactive).

For `O=C(COC(=O)C12CC3CC(CC(O)(C3)C1)C2)NC12CC3CC(CC(C3)C1)C2`, the inhibition is -0.93% (inactive).

Turning to `COc1ccccc1-n1c(C)nc2cc(C(=O)NCc3ccc4c(c3)OCO4)ccc21`, the inhibition was 1.71% (inactive).

For `Cc1noc(C)c1S(=O)(=O)N1CCCC(C(=O)Nc2nccs2)C1` (stereo unspecified), the inhibition is 1.07% (inactive).

For `Cc1cc(C(=O)OCC(=O)Nc2nnc(C(C)C)s2)c2ccccc2n1`, the inhibition was -3.05% (inactive).

For `O=C(COc1ccccc1[N+](=O)[O-])N/N=C/c1ccc[nH]1`, the inhibition is 2.13% (inactive).

As for `C[N+]1(CC(O)COc2ccccc2)CCN(C(=O)c2ccc([N+](=O)[O-])cc2)CC1` (stereo unspecified), the inhibition is 0.51% (inactive).

Regarding `COc1ccc(OCc2n[nH]c(=S)n2N)cc1`, the inhibition is -0.79% (inactive).

Regarding `O=c1[nH]c(SCc2cccc(F)c2)nc2ccccc12`, the inhibition was -1.03% (inactive).

As for `CC(C)C(O)C1CCN(Cc2nc(Cc3ccccc3Cl)no2)CC1` (stereo unspecified), the inhibition is -1.58% (inactive).

On to `COC(=O)c1ccc(S(=O)(=O)NCc2ccccc2)n1C`, for which the inhibition is 13.2% (inactive).

As for `CCOc1cc(CN2CCN(C(=O)CC(C)C)CC2)ccc1OC`, the inhibition is -13.4% (inactive).

Turning to `O=C(Nc1ccc(Cl)cc1)Nc1ccc(Oc2cccnc2)nc1`, the inhibition was -6.3% (inactive).

Take `COC(=O)CCCC1=CC2=CC(=O)C(C)(OC(=O)c3cccs3)C(=O)C2=CN1CC1CC1` (stereo unspecified): the inhibition was 0.2% (inactive).

In the case of `CCN=c1sc(C(=O)Nc2ccccc2)c(C)n1CC`, the inhibition was -2.02% (inactive).

With `CCOC(=O)C1CCN(C(=O)Nc2cccc(OC)c2)CC1`, the inhibition is -1.56% (inactive).

With `O=C(Cc1ccc(F)cc1)N1CCN=C1SCc1cccc([N+](=O)[O-])c1`, the inhibition was -3.4% (inactive).

On to `CCC(C)(C)NC(=O)CN(Cc1cccs1)C(=O)CNS(=O)(=O)c1ccc(F)cc1`, for which the inhibition was -7.45% (inactive).

Consider `O=C(CNCc1ccc(F)cc1)Nc1ccccc1-c1ccccc1`, for which the inhibition was 5.85% (inactive).

On to `Cc1cc(-c2csc(N)n2)c(C)n1-c1ccccc1`, for which the inhibition is 2.06% (inactive).

With `Cc1nc2cc(NC(=O)Nc3cccc(F)c3)ccc2n1C`, the inhibition was 43.8% (active).

For the compound `CC1=NN(/C(=N\c2nnc(C)s2)Nc2ccccc2)[C@H](c2ccc(C)cc2)S1`, the inhibition is 0.56% (inactive).

Turning to `COc1cccc(/C=C/C(=O)Nc2ccc3c(c2)OCCO3)c1`, the inhibition was -8.27% (inactive).

On to `CC(=O)NCC(=O)N1CCCC(C(=O)c2ccc3c4c(cccc24)CC3)C1` (stereo unspecified), for which the inhibition is -4.06% (inactive).

As for `Cc1nc2cc(NC(=O)NC3CC3)ccc2n1C`, the inhibition is -5.28% (inactive).

With `CCC(C)c1ccc(NC(=S)NCc2ccccn2)cc1` (stereo unspecified), the inhibition is -2.96% (inactive).

For `O=C1c2ccccc2C(=O)N1CCC(O)C[N+](=O)[O-]` (stereo unspecified), the inhibition is 1.96% (inactive).

As to `Cc1cccc(Cn2cnc3c(N)c(C)c(C)cc32)c1`, the inhibition was -1.66% (inactive).

As for `N#Cc1ccccc1NC(=O)COc1c(Br)cc(Br)c2cccnc12`, the inhibition was 0.52% (inactive).

In the case of `COc1ccc(CNC(=O)COC(=O)/C=C/c2ccc(S(=O)(=O)N3CCOCC3)cc2)cc1`, the inhibition was -3.11% (inactive).

Turning to `COc1ccccc1NC(=O)c1cc(Cl)nc2ccccc12`, the inhibition was -7.34% (inactive).

As for `CCOC(=O)COc1cc(O)c2c(=O)cc(-c3ccccc3)oc2c1`, the inhibition is 45% (active).

As to `COc1cc(-c2nnn(CC(=O)NCc3ccccc3)n2)cc(OC)c1OC`, the inhibition was 3% (inactive).

Turning to `Cc1c(Br)ccc(NC(=O)COc2ccccc2C(N)=O)c1C`, the inhibition was 3.29% (inactive).

For `C#CCNc1ccc(C(=O)OCC)cc1`, the inhibition was 0.47% (inactive).

`O=S(=O)(Nc1ccc2cn[nH]c2c1)c1ccccc1`: the inhibition was -7.54% (inactive).

Turning to `O=c1nc(N/N=C/c2ccco2)cn[nH]1`, the inhibition was -0.64% (inactive).

Regarding `COc1c(C)cc(C(=O)C2CCCN(S(=O)(=O)c3c(C)noc3C)C2)cc1C` (stereo unspecified), the inhibition is 102% (active).

As for `C=CCN(C(=O)Nc1ccc2c(c1)nc(C)n2C)c1ccccc1`, the inhibition is 26.2% (inactive).

`COc1ccccc1OCC(=O)OCn1c(SC)nnc(C)c1=O`: the inhibition is 5.82% (inactive).

As for `COCCN(C(=S)Nc1cccc(Cl)c1C)C(C)c1ccco1` (stereo unspecified), the inhibition was -2.82% (inactive).

As for `Cc1cc(NC(=O)c2cccc(N3C(=O)CCC3=O)c2)no1`, the inhibition is 7.9% (inactive).

Turning to `CC(C)C(NC(=O)C1CCC(C(C)(C)C)CC1)C(=O)NCCCN1CCCCC1` (stereo unspecified), the inhibition was -3.84% (inactive).

As for `O=C(CC(NC(=O)c1ccccc1)c1ccccc1)Nc1ccc(F)c(F)c1` (stereo unspecified), the inhibition is -2.03% (inactive).

As for `NC(=O)Cn1nc([N+](=O)[O-])nc1Oc1ccc(Br)cc1`, the inhibition was 0.41% (inactive).

In the case of `C/C(Cc1ccccc1)=N\NC(=O)CNC(=O)c1cccc(Br)c1`, the inhibition is 9.13% (inactive).

As to `O=C1N/C(=C/c2cccn2-c2ccccc2)C(=O)N1c1cccc(Cl)c1`, the inhibition is -9.57% (inactive).

As to `CCOC(=O)c1ccc(NC(=O)Cn2cnc3cc(C)c(C)cc32)cc1`, the inhibition was -1.09% (inactive).

Take `COC(=O)c1sccc1-n1cccc1C(=O)C(=O)N1CCCCC1`: the inhibition is 0.21% (inactive).

As to `CCCCCCCCn1c2c(c(=N)c3c1CCC3)CCCC2`, the inhibition is 1.52% (inactive).

In the case of `O=S(=O)(NC(=S)Nc1ccccc1)c1ccc(F)cc1`, the inhibition is 4.03% (inactive).

As for `CN(CCc1ccccn1)C(=O)CCC1CCCN(Cc2ccccc2OC(F)F)C1` (stereo unspecified), the inhibition was -3.18% (inactive).

For `Cc1ccc(C(=O)COC(=O)c2cccc(N3C(=O)c4c(C)nc5ccccc5c4C3=O)c2)cc1C`, the inhibition was 8.56% (inactive).

In the case of `NC(=O)COC(=O)c1cc(S(=O)(=O)N2CCN(c3ccccc3)CC2)ccc1Cl`, the inhibition was -1.04% (inactive).

With `Oc1ccc2ccccc2c1N=Nc1nccs1`, the inhibition was 1.08% (inactive).

Turning to `CC1=C(C(=O)N(C)C)C(c2ccccc2OC(F)F)NC(=O)N1` (stereo unspecified), the inhibition was 0.62% (inactive).

With `COCCNC(=S)N1CCC(NC(=O)C23CC4CC(CC(C4)C2)C3)CC1`, the inhibition is -6.69% (inactive).

As to `O=C(CCN1CCN(C/C=C/c2ccccc2)CC1)Nc1cccc(F)c1`, the inhibition was -3.15% (inactive).

Regarding `CN(C)C(=S)Nc1ccc(Br)cc1Cl`, the inhibition was 1.74% (inactive).

For `OC(c1nc2ccccc2[nH]1)C(O)C(O)C(O)c1nc2ccccc2[nH]1` (stereo unspecified), the inhibition is 1.7% (inactive).

For `C#CCOCCOCCOCCNc1nc(N2CCN(C(=O)[C@H](CCC(=O)O)n3cc(C(N)CO)nn3)CC2)nc(N2CCN(C(=O)[C@H](CCCCN)n3cc(C(N)CC(C)C)nn3)CC2)n1` (stereo partly specified), the inhibition is 0.58% (inactive).

Take `C/C=C(/C)C(=O)O[C@@H]1c2cc3c(c4c2[C@@]2(CO4)C(=O)C(OC)=C(OC)C=C2C[C@@H](C)[C@H]1C)OCO3`: the inhibition was 0.96% (inactive).

Consider `CCOC(=O)COc1cc(OCC(=O)OCC)c2c(=O)cc(-c3ccccc3)oc2c1`, for which the inhibition is -3.59% (inactive).

In the case of `Cc1noc(C)c1COC(=O)COc1ccc(-c2ccccc2)cc1`, the inhibition was 9.94% (inactive).

Turning to `Cc1ccc(C2CCN(C(=S)Nc3cccc(Cl)c3)C2)cc1` (stereo unspecified), the inhibition was -2.9% (inactive).

Values taken from PubChem BioAssay AID798 (PCMD, 2007).
